{"source": "ChEMBL document CHEMBL3433997", "about": "“St. Jude Leishmania screening dataset” (2016)", "data": [{"molecular_target": "Glucose transporter (Leishmania mexicana) (UniProt O61059)", "test": "ST_JUDE_LEISH: Cytotoxicity at 2uM final concentration against transgenic Leishmania Mexicana promastigotes LmGT2 that are glucose transport deficient and complemented with the L. Mexicana glucose transporter 2. Activity is measured by DNA content using SYBR green in vitro", "type": "functional", "units": {"inhibition": "%"}, "values": [{"compound": "CCCc1cc(NC2CCN(C)CC2)nc(Nc2cccc(OC)c2)n1", "inhibition": 6.84}, {"compound": "CS(=O)(=O)Cc1ccc(Nc2nccc(NC3CCN(c4nccc(C(F)(F)F)n4)CC3)n2)cc1", "inhibition": -2.6}, {"compound": "OCCNc1nc(Nc2ccc(F)cc2)nc2ccccc12", "inhibition": 2.07}, {"compound": "N#Cc1ccc(C=Cc2nccc3c2[nH]c2ccccc23)cc1", "inhibition": 9.13}, {"compound": "O=C(Nc1ccc(OC2CCN(Cc3ccsc3)CC2)c(Cl)c1)c1cccs1", "inhibition": 2.85}, {"compound": "CC(C)NC(C)(C)CN(Cc1ccc(-c2ccc(C(F)(F)F)cc2)cc1)C(=O)Cn1c(CCc2cccc(F)c2F)nc(=O)c2ccccc21", "inhibition": -0.1}, {"compound": "CCc1cc2c(=O)c(-c3nc(C)cs3)c(N)oc2c(CN2CCCCC2)c1O", "inhibition": 3.34}, {"compound": "O=C1C(c2ccccc2)=C(Nc2cccc([N+](=O)[O-])c2)c2ccccc21", "inhibition": 9.44}, {"compound": "O=C(Nc1ccc(-c2ccc(-c3nc4ccccc4[nH]3)s2)cc1)Nc1ccsc1", "inhibition": 4.17}, {"compound": "CN(C)CCN1CCN(CCCN2c3ccccc3Sc3ccc(C(F)(F)F)cc32)CC1", "inhibition": 3.66}, {"compound": "CCCC1(NC[C@@H](O)[C@H](Cc2ccccc2)NC(=O)c2cc(NCC)cc(N3CCCCS3(=O)=O)c2)CCCC1", "inhibition": 3.48}, {"compound": "CS(=O)(=O)NCCCNCc1ccc(-c2ccc(-c3nc4cc(F)ccc4[nH]3)s2)cc1", "inhibition": -2.09}, {"compound": "O=C(Nc1ccccc1)N(Cc1cccc(-c2cccc(CNCc3ccc4c(c3)OCO4)c2)c1)C1CCN(Cc2ccccc2)CC1", "inhibition": 2.79}, {"compound": "O=C(Nc1ccccc1F)N(CCCn1ccnc1)Cc1csc(-c2ccc(CNCc3ccccc3)cc2)n1", "inhibition": 3.14}, {"compound": "CC(C)n1cc(CN2CCCC(C(=O)Nc3cccc(-c4cc5ccccc5[nH]4)c3)C2)cn1", "note": "(stereo not given)", "inhibition": -0.59}, {"compound": "COc1ccc(CNCc2ccc(-c3ccc(-c4nc5cc(C(F)(F)F)ccc5[nH]4)cc3)cc2)cc1", "inhibition": 3.06}, {"compound": "O=S(=O)(NCCN1CCCC1)c1ccc(-c2ccc(CNCc3ccc(F)cc3)cc2)cc1F", "inhibition": 3.28}, {"compound": "Cc1cc2cc(NC(=O)Nc3ccnc4ccccc34)ccc2n1C", "inhibition": 0.82}, {"compound": "COc1ccc2nccc([C@@H](O)CN3CCC(NCc4nc5c(cc4F)SCC(=O)N5)C(F)C3)c2c1", "note": "(stereo not given in full)", "inhibition": 4.51}, {"compound": "CCCCn1c(N)c(N(Cc2ccco2)C(=O)C=Cc2cc(OC)c3c(c2)OCCO3)c(O)nc1=O", "inhibition": 3.32}, {"compound": "CCc1cn2c3c(cc(C(=O)N[C@@H](Cc4cccc(Cl)c4)[C@H](O)CNC4CCOCC4)cc13)N(C)S(=O)(=O)CC2", "inhibition": 1.44}, {"compound": "CCC1N=C(N)N=C(N)N1OCc1ccc(Cl)c(Cl)c1", "note": "(stereo not given)", "inhibition": -0.8}, {"compound": "CC1(C)NC(N)=NC(=N)N1OCc1cccs1", "inhibition": 7.36}, {"compound": "Cc1cc(NC(=O)c2cccs2)ccc1OC1CCN(Cc2ccc(C#N)cc2)CC1", "inhibition": -0.42}, {"compound": "COc1ccc(C=CC(=O)NC(=O)c2ccccc2OC(=O)c2ccccc2)cc1OC", "inhibition": 1.89}, {"compound": "COc1ccc2nc(C)cc(N/N=C/c3ccccc3[N+](=O)[O-])c2c1", "inhibition": -0.41}, {"compound": "CCCCc1ccc(Cc2cnc3nc(N)nc(N)c3c2C)cc1", "inhibition": 15.6}, {"compound": "CN1CCC(NCCS(=O)(=O)c2cccc(Nc3ccc(-c4cccc(F)c4)cn3)c2)CC1", "inhibition": -0.71}, {"compound": "COc1cc(OC)c(NC(=O)COc2ccc(C)cc2)cc1Cl", "inhibition": 3.07}, {"compound": "CN(C)S(=O)(=O)c1ccc(N2CCN(CCC3(c4cccc(F)c4)CCN(C(=O)C(C)(C)C)CC3)CC2)c2nonc12", "inhibition": 2.89}, {"compound": "O=C(Nc1ccc(Cl)cn1)c1sc2ccccc2c1O", "inhibition": 0.99}, {"compound": "CCN(CC)CCN(Cc1ccc(-c2ccc(C(F)(F)F)cc2)cc1)C(=O)Cn1c(SCc2ccc(F)cc2)nc(=O)c2sccc21", "inhibition": 4.07}, {"compound": "CC1(C)NC(N)=NC(=N)N1OCCNCc1ccc(Cl)cc1", "inhibition": 3.92}, {"compound": "CCOc1ccc(N2C(N)=NC(N)=NC2(C)C)cc1", "inhibition": 4.06}, {"compound": "COc1ccc2nccc([C@@H](O)CN3CCC(NCc4cc5c(cc4F)SCC(=O)N5)CC3)c2n1", "inhibition": 8.6}, {"compound": "Cn1c(=N)n(CC(=O)OCc2ccc(OCc3ccccc3)cc2)c2ccccc21", "inhibition": 1.49}, {"compound": "Cc1nnsc1C(=O)Nc1ccc(-c2cccc(-c3nc4cc(F)ccc4[nH]3)c2)cc1", "inhibition": -2.69}, {"compound": "C=CCOC(=O)N1CCC(CNCc2cccc(-c3ccc(-c4nc5cc(C(F)(F)F)ccc5[nH]4)cc3)c2)C1", "note": "(stereo not given)", "inhibition": 1.63}, {"compound": "CN(C)c1ccc(C(c2ccc(N(C)C)cc2)c2cc([N+](=O)[O-])ccc2Cl)cc1", "inhibition": -3.09}, {"compound": "CCCCCC(C)N/C(=N/c1cccc(Cl)c1Cl)Nc1ccc(C#N)cc1O", "note": "(stereo not given)", "inhibition": 2.7}]}]}
